# Experimental data published in ChEMBL document CHEMBL3988442, “University of Dundee, Small-Polar-MMV Screening Library” (2021).
# For some assays here: Potency and affinity values are given separately.
# Key:
# Parameters in all cases: scale not given: direction of the effect not stated beside the values
# [1] = molecular target: Protein translocase subunit SecA (Escherichia coli (strain K12)) (UniProt P10408); experiment: Assay to Identify E. coli SecA ATPase Inhibitors; format: functional; settings: 30 µM
# [2] = molecular target: T1, Ubiquitin-activating enzyme e1, putative (Leishmania donovani (strain BPK282A1)) (UniProt E9BSI1); experiment: Leishmania donovani Ubiquitin Activating Enzyme (LdE1); format: functional; settings: 30 µM
# T1 sequence (whole entry): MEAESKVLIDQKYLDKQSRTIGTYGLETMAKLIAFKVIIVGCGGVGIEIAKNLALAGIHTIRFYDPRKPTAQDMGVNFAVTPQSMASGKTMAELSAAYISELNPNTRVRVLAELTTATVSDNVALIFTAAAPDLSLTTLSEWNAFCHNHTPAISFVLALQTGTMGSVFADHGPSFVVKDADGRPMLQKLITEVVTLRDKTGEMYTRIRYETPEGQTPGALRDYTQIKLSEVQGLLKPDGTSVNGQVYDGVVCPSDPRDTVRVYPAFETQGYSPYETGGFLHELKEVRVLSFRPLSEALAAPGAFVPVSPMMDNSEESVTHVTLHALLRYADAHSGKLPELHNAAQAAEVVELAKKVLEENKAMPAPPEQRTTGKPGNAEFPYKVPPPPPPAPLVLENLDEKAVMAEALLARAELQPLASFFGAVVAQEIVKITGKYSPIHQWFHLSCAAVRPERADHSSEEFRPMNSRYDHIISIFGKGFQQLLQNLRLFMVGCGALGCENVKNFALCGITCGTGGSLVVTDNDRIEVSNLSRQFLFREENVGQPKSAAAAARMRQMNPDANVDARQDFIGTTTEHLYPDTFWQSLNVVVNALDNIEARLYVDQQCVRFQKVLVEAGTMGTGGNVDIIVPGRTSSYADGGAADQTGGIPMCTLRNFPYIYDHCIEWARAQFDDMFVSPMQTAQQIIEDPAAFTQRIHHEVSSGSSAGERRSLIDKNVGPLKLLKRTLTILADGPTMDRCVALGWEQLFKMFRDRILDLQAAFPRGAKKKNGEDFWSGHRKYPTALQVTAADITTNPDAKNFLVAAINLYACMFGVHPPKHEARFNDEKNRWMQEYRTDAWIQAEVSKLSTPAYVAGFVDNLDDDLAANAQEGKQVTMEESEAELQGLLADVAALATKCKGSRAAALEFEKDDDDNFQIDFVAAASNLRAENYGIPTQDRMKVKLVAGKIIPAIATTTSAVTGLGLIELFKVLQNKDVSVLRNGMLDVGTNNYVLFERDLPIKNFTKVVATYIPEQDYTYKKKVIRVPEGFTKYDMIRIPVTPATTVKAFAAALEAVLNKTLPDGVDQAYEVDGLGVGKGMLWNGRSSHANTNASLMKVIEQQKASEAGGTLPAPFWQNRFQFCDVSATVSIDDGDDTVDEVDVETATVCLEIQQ
# [3] = molecular target: AMP-activated protein kinase, AMPK (Homo sapiens) (UniProt P54646+O43741+P54619+Q9UGJ0+Q9Y478+Q13131+Q9UGI9); experiment: AMP-dependent Kinase enzyme assay. An in vitro enzyme assay that detects ADP turnover that is directly proportional to AMPK activity. This uses naive AMPK that is activated during the assay with MK-8722; format: functional; settings: 30 µM
# [4] = molecular target: Sialic acid-binding Ig-like lectin 9 (Homo sapiens) (UniProt Q9Y336); experiment: Hs-Siglec9 ALPHAscreen SOP 20170721; settings: 10 µM
# Trypanosoma cruzi = experiment: Trypanosoma cruzi phosphomannomutase and mannose-1-phosphate guanylyltransferase assay; format: functional; settings: 10 µM
# [5] = molecular target: T2, Arginase-2, mitochondrial (Homo sapiens) (UniProt P78540); experiment: in vitro enzyme assay to detect the production of urea directly proportional to the activity of Arginase II; format: functional; settings: 33.3 µM; further: in the data most compounds retested in dose-response had high values
# T2 sequence (whole entry): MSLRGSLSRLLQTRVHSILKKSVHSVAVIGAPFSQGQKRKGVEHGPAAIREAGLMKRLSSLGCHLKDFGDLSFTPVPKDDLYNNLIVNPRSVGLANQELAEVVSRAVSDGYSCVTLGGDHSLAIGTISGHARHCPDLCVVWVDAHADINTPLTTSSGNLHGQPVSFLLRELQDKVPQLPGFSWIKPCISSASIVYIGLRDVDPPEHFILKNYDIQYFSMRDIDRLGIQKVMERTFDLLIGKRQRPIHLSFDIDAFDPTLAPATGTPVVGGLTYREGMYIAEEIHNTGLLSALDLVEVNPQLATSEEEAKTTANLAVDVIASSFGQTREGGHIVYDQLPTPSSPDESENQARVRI
# [6] = molecular target: T3, Proteasome subunit beta (Trypanosoma cruzi) (UniProt O96673); experiment: Trypanosoma cruzi proteasome chymotrypsin-like activity (TcProtChymo) assay.; further: in the data most compounds retested in dose-response had high values; format: functional; settings: 9.37 µM
# T3 sequence (whole entry): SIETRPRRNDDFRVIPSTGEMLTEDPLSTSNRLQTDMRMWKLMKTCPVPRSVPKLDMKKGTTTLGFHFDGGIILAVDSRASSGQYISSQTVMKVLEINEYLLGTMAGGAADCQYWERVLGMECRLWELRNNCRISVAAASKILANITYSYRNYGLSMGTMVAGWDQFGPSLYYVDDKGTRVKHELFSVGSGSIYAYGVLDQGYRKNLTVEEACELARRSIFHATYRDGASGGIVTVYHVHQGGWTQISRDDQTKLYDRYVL
# Homo sapiens = organism: Homo sapiens; experiment: To identify inhibition of the IFN signalling (Jak-Stat) pathway via expression of an eGFP reporter gene under the control of an IFN-stimulated response element (ISRE) containing MxA promoter.; format: functional; settings: 30 µM
# [7] = molecular target: T4, Tyrosyl-tRNA synthetase, putative (Trypanosoma cruzi (strain CL Brener)) (UniProt Q4DSP6); experiment: Trypanosoma cruzi tyrosyl tRNA synthetase (TcYRS) _High Tyrosine SOP; format: functional; settings: 30 µM; further: in the data most compounds retested in dose-response had high values
# T4 sequence (whole entry): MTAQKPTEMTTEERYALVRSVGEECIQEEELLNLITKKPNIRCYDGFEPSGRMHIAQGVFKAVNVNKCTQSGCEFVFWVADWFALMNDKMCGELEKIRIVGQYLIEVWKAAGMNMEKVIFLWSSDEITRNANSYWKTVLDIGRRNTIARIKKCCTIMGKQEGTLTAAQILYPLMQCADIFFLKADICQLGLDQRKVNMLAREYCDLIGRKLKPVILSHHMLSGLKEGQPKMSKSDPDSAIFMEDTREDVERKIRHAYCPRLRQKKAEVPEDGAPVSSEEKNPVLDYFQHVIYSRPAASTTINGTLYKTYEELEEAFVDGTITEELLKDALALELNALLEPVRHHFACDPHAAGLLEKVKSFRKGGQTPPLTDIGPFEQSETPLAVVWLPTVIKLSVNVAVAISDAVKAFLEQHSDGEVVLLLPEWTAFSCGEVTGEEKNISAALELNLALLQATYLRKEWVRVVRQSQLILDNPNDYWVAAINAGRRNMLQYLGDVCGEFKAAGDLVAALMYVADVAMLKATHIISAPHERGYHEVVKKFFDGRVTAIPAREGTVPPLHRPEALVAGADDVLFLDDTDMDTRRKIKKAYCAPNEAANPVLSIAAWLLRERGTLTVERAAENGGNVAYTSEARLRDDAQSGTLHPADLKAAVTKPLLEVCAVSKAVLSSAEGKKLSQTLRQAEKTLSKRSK
# [8] = molecular target: T4, Tyrosyl-tRNA synthetase, putative (Trypanosoma cruzi (strain CL Brener)); experiment: Trypanosoma cruzi tyrosyl tRNA synthetase (TcYRS) SOP; format: functional; settings: 30 µM
# [9] = molecular target: Chromo domain-containing protein 1 (Saccharomyces cerevisiae (strain ATCC 204508 / S288c) (Baker's yeast)) (UniProt P32657); experiment: ScCHD-1 Enzyme Inhibition Assay; format: functional; settings: 30 µM; further: in the data most compounds retested in dose-response had high values
# Chain of Chromo domain-containing protein 1 (Saccharomyces cerevisiae (strain ATCC 204508 / S288c) (Baker's yeast)) (P32657 whole entry, the tested form may be a part): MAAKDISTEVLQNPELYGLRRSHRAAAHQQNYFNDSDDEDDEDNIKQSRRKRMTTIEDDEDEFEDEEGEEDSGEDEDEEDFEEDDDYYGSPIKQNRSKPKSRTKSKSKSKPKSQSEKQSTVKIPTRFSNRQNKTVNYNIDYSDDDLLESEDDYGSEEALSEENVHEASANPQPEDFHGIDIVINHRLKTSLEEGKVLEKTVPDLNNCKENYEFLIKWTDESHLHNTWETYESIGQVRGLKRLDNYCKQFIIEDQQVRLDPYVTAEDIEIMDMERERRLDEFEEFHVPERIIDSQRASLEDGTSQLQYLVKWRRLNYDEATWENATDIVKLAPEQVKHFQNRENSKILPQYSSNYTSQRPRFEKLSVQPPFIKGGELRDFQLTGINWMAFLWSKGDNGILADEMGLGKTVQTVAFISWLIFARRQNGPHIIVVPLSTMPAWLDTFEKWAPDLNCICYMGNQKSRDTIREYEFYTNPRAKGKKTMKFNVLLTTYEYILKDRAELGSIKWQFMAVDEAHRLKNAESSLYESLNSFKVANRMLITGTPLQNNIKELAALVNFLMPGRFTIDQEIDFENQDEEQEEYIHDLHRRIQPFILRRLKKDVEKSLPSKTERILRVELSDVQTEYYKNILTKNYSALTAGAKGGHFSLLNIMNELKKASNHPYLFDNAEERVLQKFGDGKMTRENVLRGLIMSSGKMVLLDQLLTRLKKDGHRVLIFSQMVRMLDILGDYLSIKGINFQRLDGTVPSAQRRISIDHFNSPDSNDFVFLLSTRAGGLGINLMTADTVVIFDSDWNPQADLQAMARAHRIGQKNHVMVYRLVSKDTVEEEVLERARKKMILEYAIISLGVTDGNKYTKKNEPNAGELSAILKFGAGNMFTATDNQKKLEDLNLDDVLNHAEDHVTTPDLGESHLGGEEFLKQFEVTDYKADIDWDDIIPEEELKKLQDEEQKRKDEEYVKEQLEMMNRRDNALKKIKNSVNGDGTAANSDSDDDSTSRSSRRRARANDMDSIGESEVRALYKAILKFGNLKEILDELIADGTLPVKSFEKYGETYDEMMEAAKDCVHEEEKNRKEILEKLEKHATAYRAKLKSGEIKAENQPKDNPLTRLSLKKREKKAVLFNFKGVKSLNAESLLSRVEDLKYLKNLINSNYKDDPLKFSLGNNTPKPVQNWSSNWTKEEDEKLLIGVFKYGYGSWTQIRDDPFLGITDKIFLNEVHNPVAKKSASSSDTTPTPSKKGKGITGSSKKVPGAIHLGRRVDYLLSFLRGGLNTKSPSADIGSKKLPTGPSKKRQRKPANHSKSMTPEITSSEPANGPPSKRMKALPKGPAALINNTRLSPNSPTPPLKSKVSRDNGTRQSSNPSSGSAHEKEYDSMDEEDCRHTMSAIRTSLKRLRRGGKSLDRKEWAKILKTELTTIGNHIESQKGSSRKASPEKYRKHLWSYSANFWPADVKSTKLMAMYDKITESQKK
# Chain of Sialic acid-binding Ig-like lectin 9 (Homo sapiens) (Q9Y336 whole entry): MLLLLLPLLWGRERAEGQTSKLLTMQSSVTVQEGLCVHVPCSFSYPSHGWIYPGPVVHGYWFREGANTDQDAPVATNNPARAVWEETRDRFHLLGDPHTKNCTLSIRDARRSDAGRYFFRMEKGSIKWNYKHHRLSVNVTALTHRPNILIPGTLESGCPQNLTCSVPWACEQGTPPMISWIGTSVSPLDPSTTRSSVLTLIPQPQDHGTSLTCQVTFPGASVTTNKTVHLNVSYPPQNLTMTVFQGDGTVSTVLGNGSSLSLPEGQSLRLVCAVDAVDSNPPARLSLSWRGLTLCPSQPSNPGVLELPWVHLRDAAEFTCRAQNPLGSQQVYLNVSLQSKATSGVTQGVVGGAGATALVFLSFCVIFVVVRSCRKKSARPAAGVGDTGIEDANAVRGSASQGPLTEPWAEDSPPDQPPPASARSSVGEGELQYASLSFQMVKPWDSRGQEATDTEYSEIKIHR
# Chain of Protein translocase subunit SecA (Escherichia coli (strain K12)) (P10408 whole entry): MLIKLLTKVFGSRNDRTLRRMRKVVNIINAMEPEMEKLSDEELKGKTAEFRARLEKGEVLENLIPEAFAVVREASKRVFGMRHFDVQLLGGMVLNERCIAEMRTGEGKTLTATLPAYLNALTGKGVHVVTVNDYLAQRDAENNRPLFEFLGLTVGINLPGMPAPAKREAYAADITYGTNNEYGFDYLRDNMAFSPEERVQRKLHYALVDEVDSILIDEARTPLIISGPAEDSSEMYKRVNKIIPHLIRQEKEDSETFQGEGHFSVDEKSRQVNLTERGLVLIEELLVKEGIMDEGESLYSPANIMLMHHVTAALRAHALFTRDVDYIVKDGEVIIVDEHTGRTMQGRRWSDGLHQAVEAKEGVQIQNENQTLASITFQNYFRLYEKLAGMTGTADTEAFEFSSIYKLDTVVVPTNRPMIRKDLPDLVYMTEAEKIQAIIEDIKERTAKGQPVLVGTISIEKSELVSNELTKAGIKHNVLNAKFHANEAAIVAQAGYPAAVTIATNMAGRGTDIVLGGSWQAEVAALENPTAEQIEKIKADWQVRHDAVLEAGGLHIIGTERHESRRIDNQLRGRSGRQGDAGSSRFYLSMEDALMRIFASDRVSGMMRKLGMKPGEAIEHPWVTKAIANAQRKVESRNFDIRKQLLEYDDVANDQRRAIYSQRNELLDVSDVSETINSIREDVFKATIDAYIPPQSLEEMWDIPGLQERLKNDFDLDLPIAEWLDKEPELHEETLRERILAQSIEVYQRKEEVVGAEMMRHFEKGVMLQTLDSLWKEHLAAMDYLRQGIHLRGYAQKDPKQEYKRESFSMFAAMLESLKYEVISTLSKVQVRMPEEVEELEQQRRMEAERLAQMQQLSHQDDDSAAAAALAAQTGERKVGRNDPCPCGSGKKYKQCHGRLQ
Compound,Percent Effect [1] [%],Percent Effect [2] [%],Percent Effect [3] [%],Percent Effect [4] [%],Percent Effect (Trypanosoma cruzi) [%],Percent Effect [5] [%],Percent Effect [6] [%],Percent Effect (Homo sapiens) [%],Percent Effect [7] [%],Percent Effect [8] [%],Percent Effect [9] [%]
O=C(NCC1CCCO1)c1c(-n2cnnn2)sc2c1CCC2 (stereo unspecified),-5.27,5.26,6.31,-1.47,-2.82,3.55,17.6,-12.3,3.19,7.79,-4.34
O=C(NC1CC1)[C@@H]1CCO[C@@H]2CCN(C3CCOCC3)C[C@@H]21,1.01,2.6,-0.255,5.79,6.98,-13.8,3.49,-21.6,1.07,1.24,-7.95
O=C1CC(c2ccncc2)c2c(c(C(=O)O)cn2-c2ccc(F)cc2)N1 (stereo unspecified),-3.81,12,-34.9,-1.44,-3.14,-3.35,13.7,4.82,8.47,15.4,-5.97
Cc1cnn(CCNCc2csc(-c3ccc4c(c3)OCO4)n2)c1,-4.64,-13.2,-1.92,-4.07,-5.83,2.68,11.2,24,1.47,4.88,18
COCC1CN(C(=O)CNC(C)=O)Cc2ncnn2C1 (stereo unspecified),-4.16,7.79,5.62,8.97,2.65,2.76,4.99,-13.1,6.45,13.6,0.679
CNC(=O)c1cccc(C2CNCCN2C)c1 (stereo unspecified),1.64,14.9,4.3,-1.87,-2.96,7.19,12.2,-5.37,0,6.49,-5.34
Cc1cccc(CC(=O)NCCCOC(C)C)c1,-0.872,18.2,0.619,-8.05,-3.75,0.712,9.8,27.8,9.71,19.5,-7.62
NC(=O)C1CCN(Cc2cccc(NC(=O)c3ccsc3)c2)CC1,-6.14,2.67,-1.03,5.05,3.99,-2.08,7.85,17,7.1,13.6,-5.67
Cc1cnc2c(S(=O)(=O)NCC3CCS(=O)(=O)C3)cccc2c1 (stereo unspecified),-3.39,21.1,-0.0656,-5,6.26,3.24,16.8,7.48,7.39,23.5,-10.9
N#Cc1cccc(S(=O)(=O)N2CCCCC2CCN2CCCC2=O)c1 (stereo unspecified),-5.51,-52,-6.45,9.03,4.76,2,8.99,-12.8,4.17,11.1,-4.06
CC(CNC(=O)N1CCN(c2cnccn2)CC1)Cc1cccs1 (stereo unspecified),-2.51,2.7,6.5,15.7,-1.95,-1.67,10.6,-1.65,0.99,-6.1,0.413
CC(=O)N1C[C@H](NC(=O)c2cscn2)[C@@H]2OCCC[C@@H]21,-1.76,10.8,2.39,-9.14,-5.38,7.33,23.2,-9.35,-1.08,10.3,-0.517
CCc1ccc(NC(=O)c2cnc(N3CCN(C)CC3)nc2C)cc1,-3.08,20.8,-8.09,-20.9,4.63,-0.645,8.01,15.9,2.12,11.5,-10.8
Cn1ncc2c(=O)[nH]c(CN(Cc3cccc(F)c3)C3CC3)nc21,-4.78,15.6,1.73,-0.0963,8.05,3.92,16.1,-5.95,8.74,24.4,-7.35
CCc1nccn1C1CCCN(C(=O)CCCNc2ncccn2)C1 (stereo unspecified),-4.28,3.8,4.55,1.92,-2.77,2.8,6,9.01,4.17,10.1,-14.2
Cc1nc(C)n(CC2CN(Cc3cccc(C(N)=O)c3)CCO2)n1 (stereo unspecified),-1.88,-5.41,5.74,-4.05,-4.69,0,9.72,-7.92,5.94,6.1,7.72
